PMC8384837, “Expanding the binding specificity for RNA recognition by a PUF domain”

These sequences were tested against PUM1 PUF domain R4-PFR (Homo sapiens, UniProt Q14671 828-1176, N971P;H972F;Q975R) (assay: yeast three-hybrid, YBZ-1, SC-Leu-His + 0.5 mM 3-AT, 4 days). Details: tags: N-Gal4 AD-HA kept; label: inside an RPR1-promoter hybrid RNA with tandem MS2 sites; ssRNA.
Procedure, shortened: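 A centromeric plasmid in strain YBZ-1 co-expressed Pumilio-1 PUF domain libraries, randomized at the three base-contacting residues of each repeat, with matching RNA elements; the strain carries a LexA–MS2 coat fusion and a HIS3 reporter. After four days on SC-Leu (input) or SC-Leu-His + 0.5 mM 3-AT (selection), the repeat regions were PCR-amplified and Illumina-sequenced. The interaction score is the log change in variant frequency from input to selection, using log2 and a pseudocount of 1 where absent.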

Sequence	binding signal
GGCUAGAACUAGUGGAUCCCCCGGCGCCCGGCGGCUCGAGCCCGGGUAAGUGUAUAUAGUCUGCAUGCCGCCGGGCGCCAUGCCUGCAGGUCGACUCUAGAAAACAUG	4.81 log2 enrichment (interaction score)
GGCUAGAACUAGUGGAUCCCCCGGCGCCCGGCGGCUCGAGCCCGGGUAAGUGUAAAUAGUCUGCAUGCCGCCGGGCGCCAUGCCUGCAGGUCGACUCUAGAAAACAUG	1.61 log2 enrichment (interaction score)
GGCUAGAACUAGUGGAUCCCCCGGCGCCCGGCGGCUCGAGCCCGGGUAAGUGUACAUAGUCUGCAUGCCGCCGGGCGCCAUGCCUGCAGGUCGACUCUAGAAAACAUG	6.57 log2 enrichment (interaction score)
